Measurements from the antibiotic and cytotoxicity screens of Wong et al. (2023).
Among all 39,000 compounds or so, about 3,300 (8.5%) were called active. What follows is part of a selection rich in actives, with near analogues and random picks from the rest.

The compounds below were run on HepG2 (assay: cytotoxicity call (relative viability < 0.9)). Conditions: 10 µM.

**Q.** With C[C@@H]1CN([C@H](C)CO)C(=O)c2cccc(NC(=O)Nc3ccc(C(F)(F)F)cc3)c2O[C@H]1CN(C)C(=O)Nc1ccc(C(F)(F)F)cc1 as the compound, how does the cytotoxicity call read?
**A.** inactive

**Q.** With COc1ccc(CN(C)C[C@H]2OCCCC[C@@H](C)Oc3ccc(NC(=O)Nc4cccc5ccccc45)cc3C(=O)N([C@@H](C)CO)C[C@@H]2C)cc1 as the compound, how does the cytotoxicity call read?
**A.** inactive

**Q.** With CCC(=O)O[C@H]1[C@@H]2CC3=C4CC(=O)O[C@@H](c5ccoc5)[C@]4(C)CC[C@@H]3[C@@](C)(C2=O)[C@@H](CC(=O)OC)C1(C)C as the compound, how does the cytotoxicity call read?
**A.** inactive

**Q.** How did the cytotoxicity call turn out when C[C@@H]1CCCCO[C@@H](CN(C)Cc2ccccc2)[C@@H](C)CN([C@H](C)CO)C(=O)c2cc(NS(=O)(=O)c3ccc(Cl)cc3)ccc2O1 was run?
**A.** inactive

**Q.** OCc1cccc(CO)c1F was tested. Which cytotoxicity call did it give?
**A.** inactive

**Q.** C[C@@H]1CN([C@H](C)CO)C(=O)c2cc(NS(=O)(=O)c3ccc(F)cc3)ccc2O[C@@H](C)CCCCO[C@@H]1CN(C)S(=O)(=O)c1ccc(Cl)cc1 was tested. Which cytotoxicity call did it give?
**A.** inactive

**Q.** CC(=O)N1[C@@H]2c3cccc(=O)n3C[C@H]1[C@H](CO)[C@H]2C(=O)N1CCc2ccccc2C1 was tested. Which cytotoxicity call did it give?
**A.** inactive

**Q.** Which cytotoxicity call does the source give for CC[C@H](C#CCN1CCOCC1)OC(C)=O here?
**A.** inactive

**Q.** C[C@@H]1CN([C@@H](C)CO)C(=O)c2cc(NC(=O)Nc3ccc4c(c3)OCO4)ccc2O[C@@H](C)CCCCO[C@H]1CN(C)C(=O)Nc1ccc(C(F)(F)F)cc1 was tested. Which cytotoxicity call did it give?
**A.** inactive

**Q.** For O=C(C[C@H]1CC[C@H]2[C@@H](COC[C@@H](O)CN2S(=O)(=O)c2ccc(Cl)cc2)O1)NCc1ccncn1, which cytotoxicity call is on record?
**A.** inactive

**Q.** With CC1=NNC(=O)CC1 as the compound, how does the cytotoxicity call read?
**A.** inactive

**Q.** With C[C@H](CO)N1C[C@H](C)[C@@H](CN(C)Cc2ccc(-c3ccccc3)cc2)Oc2ccc(NC(=O)Nc3ccc4c(c3)OCO4)cc2C1=O as the compound, how does the cytotoxicity call read?
**A.** inactive

**Q.** How did the cytotoxicity call turn out when CCCCS(=N)(=O)CC[C@@H](N)C(=O)O (stereo partly specified) was run?
**A.** inactive

**Q.** With C[C@@H]1CCCCO[C@@H](CN(C)S(=O)(=O)c2ccc(F)cc2)[C@H](C)CN([C@@H](C)CO)C(=O)c2cc(NC(=O)Nc3ccc(F)cc3)ccc2O1 as the compound, how does the cytotoxicity call read?
**A.** inactive

**Q.** With COc1ccc(CN(C)C[C@H]2OCCCC[C@H](C)Oc3ccc(NC(=O)NC4CCCCC4)cc3C(=O)N([C@H](C)CO)C[C@H]2C)cc1 as the compound, how does the cytotoxicity call read?
**A.** inactive

**Q.** With COc1ccc(CN(C)C[C@@H]2Oc3c(NC(=O)Nc4ccc(C(F)(F)F)cc4)cccc3C(=O)N([C@@H](C)CO)C[C@H]2C)cc1 as the compound, how does the cytotoxicity call read?
**A.** active

**Q.** With Cn1cc(S(=O)(=O)Nc2ccc3c(c2)OCCO3)c(=O)n(C)c1=O as the compound, how does the cytotoxicity call read?
**A.** inactive

**Q.** How did the cytotoxicity call turn out when Cc1ccc(S(=O)(=O)N2C[C@H](O)COC[C@H]3O[C@H](CC(=O)NCc4ccc(Cl)c(Cl)c4)CC[C@@H]32)cc1 was run?
**A.** inactive

**Q.** How did the cytotoxicity call turn out when O=C(O)[C@H]1NC(=O)[C@@H]1Cc1ccccc1 was run?
**A.** inactive

**Q.** Cc1cc(C)c2[nH]c3ccccc3c2n1 was tested. Which cytotoxicity call did it give?
**A.** active

**Q.** How did the cytotoxicity call turn out when Cc1noc(C)c1NC(=O)Nc1cccc2c1O[C@@H](CN(C)S(=O)(=O)c1ccccc1)[C@H](C)CN([C@H](C)CO)C2=O was run?
**A.** inactive

**Q.** With C[C@H](CO)N1C[C@H](C)[C@H](CN(C)C(=O)Nc2ccc(F)cc2)OCCCC[C@H](C)Oc2ccc(NC(=O)CCCN(C)C)cc2C1=O as the compound, how does the cytotoxicity call read?
**A.** inactive

**Q.** Cc1c(NC(=O)c2cc3c(s2)CCCC3)cccc1-c1cn(C)c(=O)c(Nc2ccc([C@H]3C(=O)N(C)CCN3C)cc2)n1 was tested. Which cytotoxicity call did it give?
**A.** inactive

**Q.** How did the cytotoxicity call turn out when N#C/C(=C\c1ccc(O)c(O)c1)C(N)=O was run?
**A.** active

**Q.** Which cytotoxicity call does the source give for C[C@H]1CCCCO[C@H](CN(C)Cc2ccc3c(c2)OCO3)[C@@H](C)CN([C@@H](C)CO)C(=O)c2cc(NC(=O)Nc3cccc4ccccc34)ccc2O1 here?
**A.** active

**Q.** For COc1cc(O)c2c(=O)c(OC)c(-c3ccc(OC)c(OC)c3)oc2c1, which cytotoxicity call is on record?
**A.** inactive

**Q.** For C[C@H](CO)N1C[C@H](C)[C@H](CN(C)Cc2ccc(Oc3ccccc3)cc2)Oc2ccc(NC(=O)C3CC3)cc2CC1=O, which cytotoxicity call is on record?
**A.** inactive

**Q.** Which cytotoxicity call does the source give for CO[C@H](CN(C)S(=O)(=O)c1cn(C)cn1)[C@@H](C)CN(C(=O)Nc1ccc(C(F)(F)F)cc1)[C@@H](C)CO here?
**A.** inactive

**Q.** O=C(CSc1nnc[nH]1)C1CC1 was tested. Which cytotoxicity call did it give?
**A.** inactive

**Q.** With Cc1noc(C)c1S(=O)(=O)Nc1ccc2c(c1)C(=O)N([C@@H](C)CO)C[C@@H](C)[C@@H](CN(C)Cc1ccccc1)OCCCC[C@H](C)O2 as the compound, how does the cytotoxicity call read?
**A.** inactive

**Q.** For C[C@@H]1CCCCO[C@@H](CN(C)S(=O)(=O)c2ccc(Cl)cc2)[C@H](C)CN([C@@H](C)CO)C(=O)c2cc(NS(=O)(=O)c3cccs3)ccc2O1, which cytotoxicity call is on record?
**A.** active

**Q.** With CC(C)NC(=O)N(C)C[C@@H]1Oc2c(NS(=O)(=O)c3cn(C)cn3)cccc2C(=O)N([C@@H](C)CO)C[C@H]1C as the compound, how does the cytotoxicity call read?
**A.** inactive

**Q.** CC(C)NC(=O)Nc1ccc2c(c1)CC(=O)N([C@H](C)CO)C[C@@H](C)[C@H](CN(C)Cc1ccc(C(=O)O)cc1)O2 was tested. Which cytotoxicity call did it give?
**A.** inactive

**Q.** C[C@@H]1CCCCO[C@@H](CN(C)Cc2ccc(C(=O)O)cc2)[C@H](C)CN([C@H](C)CO)C(=O)c2cc(NC(=O)CCC(F)(F)F)ccc2O1 was tested. Which cytotoxicity call did it give?
**A.** active

**Q.** O=C(NO)c1ccc(-c2cn(CC(=O)N3CCOCC3)nn2)s1 was tested. Which cytotoxicity call did it give?
**A.** inactive

**Q.** Which cytotoxicity call does the source give for COc1ccc(S(=O)(=O)N(C)C[C@H]2Oc3ccc(NS(=O)(=O)c4ccc(F)cc4)cc3CC(=O)N([C@H](C)CO)C[C@H]2C)cc1 here?
**A.** inactive

**Q.** For C[C@@H]1[C@@H]([Si](C)(C)F)[C@H](CCn2cc([C@H](O)c3ccccc3)nn2)O[C@@]12C(=O)N(c1ccccc1)c1ccccc12, which cytotoxicity call is on record?
**A.** active

**Q.** C[C@@H]1CCCCO[C@H](CN(C)C(=O)Nc2ccc(C(F)(F)F)cc2)[C@@H](C)CN([C@H](C)CO)C(=O)c2cc(NC(=O)Nc3ccccc3)ccc2O1 was tested. Which cytotoxicity call did it give?
**A.** inactive

**Q.** Which cytotoxicity call does the source give for C/C=C/c1ccc([C@@H]2[C@H](CO)N(S(=O)(=O)CC)C23CN(C(=O)CN(C)C)C3)cc1 here?
**A.** inactive

**Q.** With C[C@H](CO)N1C[C@H](C)[C@H](CN(C)Cc2ccncc2)Oc2ccc(NC(=O)Nc3cccc4ccccc34)cc2CC1=O as the compound, how does the cytotoxicity call read?
**A.** active

**Q.** C[C@@H]1CN([C@@H](C)CO)C(=O)c2cc(NC(=O)Nc3ccc(C(F)(F)F)cc3)ccc2O[C@@H](C)CCCCO[C@@H]1CN(C)Cc1ccc2c(c1)OCO2 was tested. Which cytotoxicity call did it give?
**A.** inactive

**Q.** COCC#Cc1cnc2c(c1)C(=O)N([C@@H](C)CO)C[C@@H](C)[C@@H](CN(C)C(=O)Nc1ccc(OC)cc1)O2 was tested. Which cytotoxicity call did it give?
**A.** inactive

**Q.** For C[C@H](CO)N1C[C@H](C)[C@H](CN(C)Cc2ccc(-c3ccccc3)cc2)Oc2ccc(NC(=O)CCCCCC(=O)Nc3ccccc3N)cc2C1=O, which cytotoxicity call is on record?
**A.** active

**Q.** Which cytotoxicity call does the source give for O=c1[nH]cnc2c1ncn2C1OC(CO)C(O)C1O (stereo unspecified) here?
**A.** inactive

**Q.** With CC(C)NC(=O)Nc1ccc2c(c1)C(=O)N([C@@H](C)CO)C[C@@H](C)[C@H](CN(C)C(=O)Nc1ccc(C(F)(F)F)cc1)OCCCC[C@@H](C)O2 as the compound, how does the cytotoxicity call read?
**A.** active

**Q.** Which cytotoxicity call does the source give for C[C@@H]1CN([C@@H](C)CO)C(=O)c2cc(NC(=O)Nc3ccc(F)cc3)ccc2O[C@@H]1CN(C)CC1CCCCC1 here?
**A.** inactive
